# PubChem BioAssay (EPA / NIEHS)
# Several values for one entry are separate records, joined by “and”; a condition that tells them apart may be missing. Equal values may be shown once. A structure can be active in one record and inactive in another. Activity calls are given as the source filed them. Rule for the calls: active = hit-call score of the fitted dose curve at least 0.9, where 1 is the maximum; inactive = score below 0.9.
# How the values were obtained:
# [1] = BSK_CASM3C_SRB: Viability Assessment in the BioMAP Diversity Plus: CASM3C Assay (AID 2283050); settings: primary human coronary artery smooth muscle cells;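 note: total protein by SRB staining as cytotoxicity measure in parallel cultures; cells exposed to compound for 24 h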
# [2] = read-out: Thrombomodulin, THBD (gene 7056); test: BSK_CASM3C_Thrombomodulin: BioMAP Diversity Plus: CASM3C Assay for Thrombomodulin Biomarker Activity (AID 2283051); settings: primary human coronary artery smooth muscle cells; actives raise or lower the signal;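 note: thrombomodulin protein level measured by ELISA 24 h after dosing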
# [3] = read-out: Tissue Factor, F3 (gene 2152); test: BSK_CASM3C_TissueFactor: BioMAP Diversity Plus: CASM3C Assay for Tissue Factor Biomarker Activity (AID 2283052); settings: primary human coronary artery smooth muscle cells; actives raise or lower the signal;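 note: cell surface tissue factor protein level read by ELISA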
# [4] = read-out: Interferon-gamma inducible Protein 10 (IP10), CXCL10 (gene 3627); test: BSK_hDFCGF_IP10: BioMAP Diversity Plus: hDFCGF Assay for Interferon-gamma inducible Protein 10 (IP10) Biomarker Activity (AID 2283053); settings: primary human foreskin fibroblasts; actives raise or lower the signal
# Summary of the method: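 Primary foreskin fibroblasts, human; 24 h compound exposure; IP-10 by ELISA; bidirectional fit vs DMSO.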
# [5] = read-out: Urokinase-type plasminogen activator receptor (uPAR), PLAUR (gene 5329); test: BSK_CASM3C_uPAR: BioMAP Diversity Plus: CASM3C Assay for Urokinase-type plasminogen activator receptor (uPAR) Biomarker Activity (AID 2283054); settings: primary human coronary artery smooth muscle cells; actives raise or lower the signal;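 note: cell-surface uPAR protein level quantified by ELISA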
# [6] = read-out: Vascular cell adhesion molecule 1 (VCAM1), VCAM1 (gene 7412); test: BSK_CASM3C_VCAM1: BioMAP Diversity Plus: CASM3C Assay for Vascular cell adhesion molecule 1 (VCAM1) Biomarker Activity (AID 2283055); settings: primary human coronary artery smooth muscle cells; actives raise or lower the signal;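 note: VCAM-1 protein level quantified by ELISA on the cells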
# [7] = read-out: Collagen III, COL3A1 (gene 1281); test: BSK_hDFCGF_CollagenIII: BioMAP Diversity Plus: hDFCGF Assay for Collagen III Biomarker Activity (AID 2283056); settings: primary human foreskin fibroblasts; actives raise or lower the signal
# Summary of the method: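 ELISA readout of Collagen III in human dermal (foreskin) fibroblasts, taken 24 h post-treatment. Gain or loss relative to DMSO vehicle fitted in both directions.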
# [8] = read-out: Epidermal growth factor receptor (EGFR), EGFR (gene 1956); test: BSK_hDFCGF_EGFR: BioMAP Diversity Plus: hDFCGF Assay for Epidermal growth factor receptor (EGFR) Biomarker Activity (AID 2283057); settings: primary human foreskin fibroblasts; actives raise or lower the signal
# Summary of the method: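 hDFCGF system, primary human foreskin fibroblasts; compound 24 h; EGFR measured by ELISA; DMSO = negative control/baseline; bidirectional fitting.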
# [9] = read-out: Interleukin-8 (IL8), CXCL8 (gene 3576); test: BSK_hDFCGF_IL8: BioMAP Diversity Plus: hDFCGF Assay for Interleukin-8 (IL8) Biomarker Activity (AID 2283058); settings: primary human foreskin fibroblasts; actives raise or lower the signal
# Summary of the method: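 IL-8 levels read by ELISA at 24 hours after dosing human skin fibroblast cultures. Parallel SRB staining assessed overt cytotoxicity, and gain or loss of signal was fitted against DMSO control.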
# [10] = BSK_hDFCGF_Proliferation: Cell Proliferation Assessment in the BioMAP Diversity Plus: hDFCGF Assay (AID 2283059); settings: primary human foreskin fibroblasts;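 note: curves fitted for both rise and fall of signal versus DMSO baseline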
# Summary of the method: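 Primary human foreskin fibroblasts, sub-confluent; […]; 10% TCA fix, 0.1% SRB stain, A560 total protein. Gain/loss fitted bidirectionally vs DMSO control.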
# [11] = read-out: Macrophage colony-stimulating factor (MCSF), CSF1 (gene 1435); test: BSK_hDFCGF_MCSF: BioMAP Diversity Plus: hDFCGF Assay for Macrophage colony-stimulating factor (MCSF) Biomarker Activity (AID 2283060); settings: primary human foreskin fibroblasts; actives raise or lower the signal
# Summary of the method: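 M-CSF levels read by ELISA at 24 h post-dosing in human skin fibroblasts. Parallel cultures stained with SRB assessed cytotoxicity at the same time point; response fitted in both directions against the DMSO baseline.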
# [12] = BSK_hDFCGF_SRB: Viability Assessment in the BioMAP Diversity Plus: hDFCGF Assay (AID 2283061); settings: primary human foreskin fibroblasts;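 note: cells exposed to compound for 24 h before the read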
# Summary of the method: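 Viability was read as total protein: after 10% TCA fixation, wells were stained with 0.1% sulforhodamine B and read at 560 nm. Primary human foreskin fibroblasts were dosed for 24 h, with bidirectional fitting versus DMSO.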
# [13] = read-out: TIMP metallopeptidase inhibitor 1 (TIMP1), TIMP1 (gene 7076); test: BSK_hDFCGF_TIMP1: BioMAP Diversity Plus: hDFCGF Assay for TIMP metallopeptidase inhibitor 1 (TIMP1) Biomarker Activity (AID 2283062); settings: primary human foreskin fibroblasts; actives raise or lower the signal
# Summary of the method: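 TIMP-1 measured by ELISA 24 h after chemical dosing of primary human skin fibroblasts, with gain or loss fitted relative to DMSO. Parallel SRB staining (560 nm) monitored overt cytotoxicity.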
# [14] = read-out: Monokine induced gamma interferon (MIG), CXCL9 (gene 4283); test: BSK_hDFCGF_MIG: BioMAP Diversity Plus: hDFCGF Assay for Monokine induced gamma interferon (MIG) Biomarker Activity (AID 2283063); settings: primary human foreskin fibroblasts; actives raise or lower the signal
# Summary of the method: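 Human primary foreskin fibroblasts in the hDFCGF system, exposed to test chemical for 24 h; MIG measured by ELISA. Bidirectional curve fitting against DMSO negative control as activity baseline.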
# [15] = read-out: Matrix Metallopeptidase 1 (MMP1), MMP1 (gene 4312); test: BSK_hDFCGF_MMP1: BioMAP Diversity Plus: hDFCGF Assay for Matrix Metallopeptidase 1 (MMP1) Biomarker Activity (AID 2283064); settings: primary human foreskin fibroblasts; actives raise or lower the signal
# Summary of the method: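 Primary human foreskin fibroblasts exposed to chemicals for 24 h; MMP1 measured by ELISA. Cytotoxicity tracked by SRB staining in parallel cultures; bidirectional fit relative to DMSO.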
# [16] = read-out: Vascular cell adhesion molecule 1 (VCAM1), VCAM1 (gene 7412); test: BSK_hDFCGF_VCAM1: BioMAP Diversity Plus: hDFCGF Assay for Vascular cell adhesion molecule 1 (VCAM1) Biomarker Activity (AID 2283065); settings: primary human foreskin fibroblasts; actives raise or lower the signal;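 for AC50: VCAM-1 protein level quantified by ELISA after 24 h chemical exposure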
# Summary of the method: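 ELISA readout of VCAM-1 on human dermal fibroblast primary cultures, 24 h after chemical exposure. Gain or loss of signal fitted in both directions against DMSO baseline.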
# [17] = read-out: Plasminogen activator inhibitor-1 (PAI1), SERPINE1 (gene 5054); test: BSK_hDFCGF_PAI1: BioMAP Diversity Plus: hDFCGF Assay for Plasminogen activator inhibitor-1 (PAI1) Biomarker Activity (AID 2283066); settings: primary human foreskin fibroblasts; actives raise or lower the signal
# Summary of the method: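 Primary dermal fibroblasts (human foreskin), hDFCGF system; compound 24 h; PAI-1 by ELISA; bidirectional fit vs DMSO control.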
# [18] = read-out: Interferon-gamma inducible Protein 10 (IP10), CXCL10 (gene 3627); test: BSK_KF3CT_IP10: BioMAP Diversity Plus: KF3CT Assay for Interferon-gamma inducible Protein 10 (IP10) Biomarker Activity (AID 2283068); settings: primary human keratinocytes with fibroblasts; actives raise or lower the signal
# Summary of the method: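 In a primary skin co-culture of keratinocytes and fibroblasts, IP-10 is quantified by ELISA at 24 h after dosing. SRB staining of parallel wells monitors overt toxicity. Curves are fitted both directions against DMSO.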
# [19] = BSK_KF3CT_SRB: Viability Assessment in the BioMAP Diversity Plus: KF3CT Assay (AID 2283069); settings: primary human keratinocytes with fibroblasts;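 note: total protein by sulforhodamine B staining as a cytotoxicity measure; read 24 h after compound addition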
# Summary of the method: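 Human keratinocyte and foreskin fibroblast co-culture exposed to chemical for 24 h. Total protein measured in parallel cultures by 0.1% sulforhodamine B staining after 10% TCA fixation, read at 560 nm; bidirectional fit relative to DMSO.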
# [20] = read-out: Intercellular Adhesion Molecule 1 (ICAM1), ICAM1 (gene 3383); test: BSK_KF3CT_ICAM1: BioMAP Diversity Plus: KF3CT Assay for Intercellular Adhesion Molecule 1 (ICAM1) Biomarker Activity (AID 2283067); settings: primary human keratinocytes with fibroblasts; actives raise or lower the signal
# Summary of the method: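 Cell-surface ICAM-1 was measured by ELISA 24 h after dosing primary human skin keratinocytes co-cultured with fibroblasts. Parallel SRB staining tracked overt cytotoxicity. Gain or loss of signal was fitted relative to DMSO.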
compound,measurement,setting,value
FC(F)(F)C(F)(F)C(F)(F)C(F)(F)C(F)(F)C(F)(F)C(F)(F)I,outcome,[1],inactive
same,outcome,[2],inactive
same,outcome,[3],inactive
same,outcome,[4],inactive
same,outcome,[5],inactive
same,outcome,[6],inactive
same,outcome,[7],inactive
same,outcome,[8],inactive
same,outcome,[9],inactive
same,AC50,[10],2.64 µM (active)
same,outcome,[10],inactive
same,outcome,[11],inactive
same,outcome,[12],inactive
same,outcome,[13],inactive
same,outcome,[14],inactive
same,outcome,[15],inactive
same,outcome,[16],inactive
same,outcome,[17],inactive
same,outcome,[18],inactive
same,outcome,[19],inactive
O=C(O)C(F)(F)C(F)(F)C(F)(F)C(F)(F)C(F)(F)C(F)(F)C(F)(F)C(F)(F)C(F)(F)C(F)(F)C(F)(F)C(F)(F)F,outcome,[1],inactive
same,AC50,[2],13.3 µM (active)
same,outcome,[2],inactive
same,outcome,[3],inactive
same,AC50,[4],1.86 µM (active) and 1.07 µM (active)
same,outcome,[5],inactive
same,AC50,[6],7.09 µM (active) and 4.44 µM (active)
same,outcome,[8],inactive
same,outcome,[9],inactive
same,AC50,[10],2.47 µM (active)
same,outcome,[10],inactive
same,AC50,[11],6.46 µM (active)
same,outcome,[11],inactive
same,AC50,[12],6.27 µM (active)
same,outcome,[12],inactive
same,outcome,[13],inactive
same,AC50,[14],2.35 µM (active) and 1.17 µM (active)
same,AC50,[15],1.6 µM (active)
same,outcome,[15],inactive
same,AC50,[16],4.75 µM (active) and 1.14 µM (active)
same,outcome,[17],inactive
same,outcome,[20],inactive
same,AC50,[18],22.5 µM (active)
same,outcome,[18],inactive
same,outcome,[19],inactive
FC1CC(F)(F)C(F)(F)C1(F)F (stereo not given),outcome,[1],inactive
same,outcome,[2],inactive
same,outcome,[3],inactive
same,outcome,[4],inactive
same,outcome,[5],inactive
same,outcome,[6],inactive
same,outcome,[7],inactive
same,outcome,[8],inactive
same,outcome,[9],inactive
same,outcome,[10],inactive
same,outcome,[11],inactive
same,AC50,[12],21.1 µM (active)
same,outcome,[12],inactive
same,outcome,[13],inactive
same,outcome,[14],inactive
same,outcome,[15],inactive
same,outcome,[16],inactive
same,outcome,[17],inactive
same,outcome,[18],inactive
same,outcome,[19],inactive
FC(F)(F)C(F)(F)C(F)(F)C(F)(F)C(F)(F)C(F)(F)C(F)(F)C(F)(F)CCS,outcome,[1],inactive
same,outcome,[2],inactive
same,AC50,[3],0.0438 µM (active)
same,outcome,[3],inactive
same,outcome,[4],inactive
same,outcome,[5],inactive
same,outcome,[6],inactive
same,outcome,[8],inactive
same,outcome,[9],inactive
same,outcome,[10],inactive
same,outcome,[11],inactive
same,outcome,[12],inactive
same,outcome,[13],inactive
same,outcome,[14],inactive
same,outcome,[15],inactive
same,outcome,[16],inactive
same,outcome,[17],inactive
same,outcome,[18],inactive
same,outcome,[19],inactive
FC(F)(F)C(F)(F)C(F)(F)C(F)(F)C(F)(F)C(F)(F)C(F)(F)Br,outcome,[1],inactive
same,outcome,[2],inactive
same,outcome,[3],inactive
same,outcome,[4],inactive
same,outcome,[5],inactive
same,outcome,[6],inactive
same,outcome,[7],inactive
same,outcome,[8],inactive
same,outcome,[9],inactive
same,outcome,[10],inactive
same,outcome,[11],inactive
same,outcome,[12],inactive
same,outcome,[13],inactive
same,outcome,[14],inactive
same,outcome,[15],inactive
same,outcome,[16],inactive
same,outcome,[17],inactive
same,outcome,[20],inactive
same,outcome,[18],inactive
same,outcome,[19],inactive
CCCCCCC(C)OC(=O)CCCCC(=O)OC(C)CCCCCC (stereo not given),outcome,[1],inactive
same,outcome,[2],inactive
same,outcome,[3],inactive
same,outcome,[4],inactive
same,outcome,[5],inactive
same,outcome,[6],inactive
same,outcome,[7],inactive
same,outcome,[8],inactive
same,outcome,[9],inactive
same,outcome,[10],inactive
same,outcome,[11],inactive
same,outcome,[12],inactive
same,outcome,[13],inactive
same,outcome,[14],inactive
same,outcome,[15],inactive
same,outcome,[16],inactive
same,outcome,[17],inactive
same,outcome,[18],inactive
same,outcome,[19],inactive
O=C(O)C(F)(OC(F)(F)C(F)(OC(F)(F)C(F)(F)C(F)(F)F)C(F)(F)F)C(F)(F)F (stereo not given),outcome,[1],inactive
same,outcome,[2],inactive
same,outcome,[3],inactive
same,outcome,[4],inactive
same,outcome,[5],inactive
same,outcome,[6],inactive
same,outcome,[7],inactive
same,outcome,[8],inactive
same,outcome,[9],inactive
same,outcome,[10],inactive
same,outcome,[11],inactive
same,outcome,[12],inactive
same,outcome,[13],inactive
same,outcome,[14],inactive
same,outcome,[15],inactive
same,outcome,[16],inactive
same,outcome,[17],inactive
same,outcome,[20],inactive
same,outcome,[18],inactive
same,outcome,[19],inactive
OCC(F)(F)C(F)(F)C(F)(F)C(F)F,outcome,[1],inactive
same,outcome,[2],inactive
same,outcome,[3],inactive
same,outcome,[4],inactive
same,outcome,[5],inactive
same,outcome,[6],inactive
same,outcome,[8],inactive
same,outcome,[9],inactive
same,outcome,[10],inactive
same,outcome,[11],inactive
same,outcome,[12],inactive
same,outcome,[13],inactive
same,outcome,[14],inactive
same,outcome,[15],inactive
same,outcome,[16],inactive
same,AC50,[17],1.98 µM (active)
same,outcome,[17],inactive
same,outcome,[18],inactive
same,outcome,[19],inactive
NC(=O)C(F)(F)C(F)(F)C(F)(F)C(F)(F)F,outcome,[1],inactive
same,outcome,[2],inactive
same,outcome,[3],inactive
same,outcome,[4],inactive
same,outcome,[5],inactive
same,outcome,[6],inactive
same,outcome,[8],inactive
same,outcome,[9],inactive
same,outcome,[10],inactive
same,outcome,[11],inactive
same,outcome,[12],inactive
same,outcome,[13],inactive
same,outcome,[14],inactive
same,outcome,[15],inactive
same,outcome,[16],inactive
same,outcome,[17],inactive
same,outcome,[18],inactive
same,outcome,[19],inactive
